Source: publication PMC9838217, “Structure of SALL4 zinc finger domain reveals link between AT-rich DNA binding and Okihiro syndrome”
Changes are numbered by the printed parent chain.

Key:
Assay in all cases: HT-SELEX; high values mean tight binding
Settings in all cases: protein: recombinant; vector His6-GST; dsDNA, one strand shown
SALL4 ZFC4 WT (HT-SELEX) = molecular target: T1, SALL4 ZFC4 WT (HT-SELEX) (Mus musculus, UniProt Q8BX22 870-940)
T1 sequence: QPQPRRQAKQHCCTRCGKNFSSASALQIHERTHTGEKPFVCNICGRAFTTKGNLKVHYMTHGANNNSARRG
Method in brief: (§1)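 Library DNA (1.5 µg in cycle one, 200 ng in later cycles) was incubated with 1 µg of purified recombinant mouse SALL4 zinc finger cluster 4, residues 870–940, in 100 µl buffer (10 mM Tris–HCl pH 7.5, 50 mM NaCl, poly(dI-dC), DTT) at room temperature for 10 min. Up to 6 rounds of Ni2+ bead capture, washing, PCR amplification and reselection were run in triplicate. Reads from MiSeq sequencing were scanned for 6-mers. For each canonical k-mer, binding signal is its read fraction as fold change versus the original random library.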

[1] = molecular target: T2, SALL4 ZFC4 R900W (HT-SELEX) (Mus musculus, UniProt Q8BX22 870-940, R900W)
T2 sequence: T1 sequence with R31W
Method in brief: as §1

[2] = molecular target: T3, SALL4 ZFC4 G921D (HT-SELEX) (Mus musculus, UniProt Q8BX22 870-940, G921D)
T3 sequence: T1 sequence with G52D
Method in brief: as §1

Row | Sequence | binding signal (SALL4 ZFC4 WT (HT-SELEX)) [fold-change vs cycle 0] | binding signal [1] [fold-change vs cycle 0] | binding signal [2] [fold-change vs cycle 0]
1 | GTAGCA | 0.6472 ± 0.00166 | 0.74 ± 0.0284 | 0.817 ± 0.0421
2 | AACCAT | 1.38 ± 0.0512 | 1.42 ± 0.0463 | 1.41 ± 0.0967
3 | AGGTTC | 0.828 ± 0.0497 | 0.972 ± 0.0561 | 1.02 ± 0.0282
4 | CACCGA | 0.338 ± 0.00929 | 0.392 ± 0.0114 | 0.523 ± 0.056
5 | CGGAAG | 0.465 ± 0.0113 | 0.58 ± 0.0281 | 0.707 ± 0.0759
6 | TAAGCA | 1.282 ± 0.00819 | 1.3 ± 0.0615 | 1.26 ± 0.0364
7 | ACAGTC | 0.718 ± 0.0285 | 0.8733 ± 0.00718 | 0.889 ± 0.0202
8 | AACTTC | 1.37 ± 0.0514 | 1.52 ± 0.0544 | 1.4 ± 0.0625
9 | CATGTA | 1.28 ± 0.0897 | 1.37 ± 0.0595 | 1.35 ± 0.123
10 | GCTCAA | 0.548 ± 0.03 | 0.644 ± 0.0305 | 0.763 ± 0.038
11 | GAGATC | 0.836 ± 0.059 | 0.953 ± 0.0609 | 1.06 ± 0.0528
12 | ACGATC | 0.662 ± 0.038 | 0.773 ± 0.0211 | 0.907 ± 0.0183
13 | ATGCAG | 0.674 ± 0.0311 | 0.754 ± 0.0134 | 0.818 ± 0.0231
14 | ACCGGA | 0.381 ± 0.0137 | 0.447 ± 0.0161 | 0.56 ± 0.0517
15 | ATATTA | 4.97 ± 0.422 | 2.59 ± 0.139 | 2.22 ± 0.236
16 | ACTGCT | 0.712 ± 0.054 | 0.797 ± 0.0817 | 0.89 ± 0.0309
17 | AATAGT | 1.96 ± 0.0795 | 1.94 ± 0.0794 | 1.77 ± 0.136
18 | AGTGAA | 1.35 ± 0.0774 | 1.52 ± 0.125 | 1.39 ± 0.134
19 | ATGCAT | 1.33 ± 0.0832 | 1.27 ± 0.0798 | 1.26 ± 0.0876
20 | GATCGA | 0.664 ± 0.0531 | 0.763 ± 0.0206 | 0.91 ± 0.0578

Row | Sequence | binding signal (SALL4 ZFC4 WT (HT-SELEX)) [fold-change vs cycle 0] | binding signal [1] [fold-change vs cycle 0] | binding signal [2] [fold-change vs cycle 0]
21 | CACTCG | 0.397 ± 0.0122 | 0.459 ± 0.00566 | 0.562 ± 0.0414
22 | CCATTC | 0.803 ± 0.0377 | 0.923 ± 0.0207 | 0.938 ± 0.0225
23 | CGTGAG | 0.437 ± 0.0456 | 0.501 ± 0.006 | 0.607 ± 0.0306
24 | GAGTGA | 0.906 ± 0.0342 | 1.02 ± 0.0645 | 1.05 ± 0.0602
25 | ATACTC | 1.45 ± 0.0421 | 1.5 ± 0.0712 | 1.44 ± 0.097
26 | AGTTCG | 0.647 ± 0.0383 | 0.741 ± 0.0101 | 0.828 ± 0.0183
27 | CCTTCA | 0.899 ± 0.0192 | 1.05 ± 0.0389 | 1.06 ± 0.0107
28 | CCTACC | 0.45 ± 0.0245 | 0.53 ± 0.00975 | 0.625 ± 0.0741
29 | CAGGAG | 0.48 ± 0.0178 | 0.596 ± 0.041 | 0.676 ± 0.0293
30 | GAACCA | 0.766 ± 0.0201 | 0.871 ± 0.0494 | 0.937 ± 0.0521
31 | CGGATA | 0.674 ± 0.0155 | 0.747 ± 0.0235 | 0.823 ± 0.043
32 | AGTAGG | 0.864 ± 0.0537 | 0.972 ± 0.0557 | 0.989 ± 0.0263
33 | TCACGA | 0.737 ± 0.0222 | 0.841 ± 0.0178 | 0.889 ± 0.0148
34 | TAGCTA | 1.22 ± 0.05 | 1.3 ± 0.064 | 1.29 ± 0.0827
35 | TACCTA | 1.35 ± 0.0562 | 1.48 ± 0.0891 | 1.42 ± 0.0965
36 | CGTAAG | 0.774 ± 0.0532 | 0.862 ± 0.0372 | 0.905 ± 0.0422
37 | ATTGGC | 0.461 ± 0.0252 | 0.5 ± 0.0137 | 0.665 ± 0.0716
38 | AATCTA | 2.03 ± 0.138 | 2 ± 0.0814 | 1.8 ± 0.18
39 | AGCTGG | 0.346 ± 0.0084 | 0.411 ± 0.0182 | 0.522 ± 0.0592
40 | CTGCAG | 0.318 ± 0.0345 | 0.373 ± 0.0324 | 0.467 ± 0.0711

Row | Sequence | binding signal (SALL4 ZFC4 WT (HT-SELEX)) [fold-change vs cycle 0] | binding signal [1] [fold-change vs cycle 0] | binding signal [2] [fold-change vs cycle 0]
41 | TATACA | 2.08 ± 0.107 | 1.99 ± 0.114 | 1.77 ± 0.145
42 | CAAGGG | 0.487 ± 0.0326 | 0.5882 ± 0.00585 | 0.665 ± 0.033
43 | CAGCTG | 0.312 ± 0.0432 | 0.397 ± 0.0183 | 0.499 ± 0.0395
44 | ACGGAC | 0.337 ± 0.0313 | 0.425 ± 0.0312 | 0.526 ± 0.0575
45 | CTGACA | 0.738 ± 0.0153 | 0.843 ± 0.0362 | 0.914 ± 0.0368
46 | AGCTTC | 0.709 ± 0.0328 | 0.839 ± 0.0164 | 0.895 ± 0.0229
47 | ACGACT | 0.624 ± 0.0259 | 0.718 ± 0.0114 | 0.813 ± 0.0216
48 | AGAAGA | 1.43 ± 0.0638 | 1.64 ± 0.118 | 1.47 ± 0.162
49 | GATTGC | 0.641 ± 0.0324 | 0.711 ± 0.00883 | 0.817 ± 0.0343
50 | CGTATC | 0.723 ± 0.0291 | 0.818 ± 0.0282 | 0.89 ± 0.0234
51 | CAACTA | 1.19 ± 0.0469 | 1.31 ± 0.0705 | 1.29 ± 0.0584
52 | CTACAG | 0.79 ± 0.0207 | 0.894 ± 0.0405 | 0.94 ± 0.015
53 | AGACCG | 0.32 ± 0.0198 | 0.393 ± 0.0317 | 0.525 ± 0.0509
54 | GTTTTA | 1.65 ± 0.0877 | 1.66 ± 0.0685 | 1.54 ± 0.113
55 | ATGGTC | 0.721 ± 0.0351 | 0.8234 ± 0.00272 | 0.902 ± 0.0335
56 | ACAAGA | 1.29 ± 0.0493 | 1.52 ± 0.0767 | 1.39 ± 0.105
57 | ACATGA | 1.38 ± 0.0574 | 1.49 ± 0.0283 | 1.4 ± 0.088
58 | GCAAGA | 0.671 ± 0.0141 | 0.766 ± 0.0335 | 0.825 ± 0.0528
59 | CGAGAG | 0.428 ± 0.0305 | 0.515 ± 0.0447 | 0.628 ± 0.0528
60 | ATCCCG | 0.428 ± 0.0246 | 0.4832 ± 0.00274 | 0.574 ± 0.0423
